The text below walks through data of PubChem BioAssay (NCI).

Some test systems named below: HCT-15 colon; HT29 colon; SNB-75 CNS; SNB-19 CNS; U251 CNS; PC-3 prostate; SK-MEL-5 melanoma; UACC-62 melanoma; LOX IMVI melanoma; SK-MEL-28 melanoma; SK-MEL-2 melanoma; EKVX NSCLC; SN12C renal; UO-31 renal; TK-10 renal; ACHN renal; CAKI-1 renal; A498 renal; CCRF-CEM leukemia; MOLT-4 leukemia.
Holding throughout (experiment): NCI-60 one-dose screen, 48 h (100 = growth as untreated, 0 = no growth, -100 = all killed)
What all share (conditions): 10 µM unless noted

This is part of a sample that, as a whole, favours compounds with a hit. Of some 83,000 tested, about 20% had one in any assay.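 Activity criterion: percent growth below 10, measured after cells in 96-well plates were exposed to a single compound concentration for 48 hours.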 Values without a mark were called inactive. Activity calls are given as the source filed them.

`C#C[C@]1(O)CC[C@H]2[C@@H]3CC=C4c5sc(Nc6cccc(F)c6)nc5CC[C@]4(C)[C@H]3CC[C@@]21C`: the growth in the test with HCT-15 colon is -28.6% (active); in the test on HT29 colon it was -23.3% (active); in the test with SNB-75 CNS, 24.1%; in the test on SNB-19 CNS, 35.8%; with U251 CNS, 10%; with PC-3 prostate, 19.2%. The growth is 42.6% in the test on SK-MEL-5 melanoma; 5.77% (active) in the test on UACC-62 melanoma; -57.6% (active) in the test on LOX IMVI melanoma; 13.8% with SK-MEL-28 melanoma; 27.8% in the test with SK-MEL-2 melanoma; 25% in the test with EKVX NSCLC. Further, the growth in the test on SN12C renal was 45.6%; in the test with UO-31 renal, 17.1%; in the test with TK-10 renal it was 65.1%; in the test on ACHN renal it was 35%; with CAKI-1 renal it was 7.13% (active); in the test on A498 renal, 31.7%. The values for the growth in the test on CCRF-CEM leukemia and in the test with MOLT-4 leukemia were 8.66% (active) and 5.5% (active), respectively.
On to `COc1ccc(C(C)=C(c2ccc(OCCN3CCCCCC3)cc2)c2ccc(OCCN3CCCCCC3)cc2)cc1`, for which the growth in the test with HCT-15 colon was -82.1% (active); in the test with HT29 colon, -49.9% (active); with SNB-75 CNS, -12% (active); in the test with SNB-19 CNS it was -51.7% (active); with U251 CNS it was -77.9% (active); in the test with PC-3 prostate it was -54.6% (active). Besides, the growth was -92% (active) in the test on SK-MEL-5 melanoma; -65.2% (active) in the test on UACC-62 melanoma; -84% (active) in the test on LOX IMVI melanoma; -89.3% (active) in the test on SK-MEL-28 melanoma; -65.2% (active) in the test with SK-MEL-2 melanoma; 1.68% (active) with EKVX NSCLC. The growth with SN12C renal is 0.944% (active); with UO-31 renal, -79.3% (active); in the test on TK-10 renal, 27.1%; in the test on ACHN renal, -57.8% (active); with CAKI-1 renal it was -45.9% (active); with A498 renal, 27.9%. The growth was 0.672% (active) with CCRF-CEM leukemia and -5.35% (active) in the test on MOLT-4 leukemia.
As to `COc1cc(/C=C2/C(=O)Nc3ccc(Cl)cc32)ccc1OCc1ccc(Cl)cc1`, the growth with HCT-15 colon is 86.5%; with HT29 colon, 94.1%; in the test with SNB-75 CNS, 77.7%; in the test on SNB-19 CNS it was 91.3%; with U251 CNS, 50.7%; with PC-3 prostate it was 84.2%. Further, the growth with SK-MEL-5 melanoma was 89.2%; in the test with UACC-62 melanoma it was 70.2%; in the test with LOX IMVI melanoma, 68.3%; in the test with SK-MEL-28 melanoma it was 103%; in the test on SK-MEL-2 melanoma, 107%; with EKVX NSCLC, 88.5%. Besides, the growth in the test on SN12C renal was 88.9%; with UO-31 renal, 74.3%; with TK-10 renal, 129%; with ACHN renal, 52.7%; with CAKI-1 renal, 83.3%; in the test with A498 renal it was 93.4%. Also, the values for the growth in the test with CCRF-CEM leukemia and in the test on MOLT-4 leukemia were 69.5% and 76.7%, respectively.
Take `Clc1cccc(/C=N/Nc2nc(N/N=C/c3cccc(Cl)c3)nc(N3CCCCC3)n2)c1`: the growth is 79.8% with HCT-15 colon; 85.6% in the test with HT29 colon; 102% with SNB-75 CNS; 98.6% in the test on SNB-19 CNS; 91.7% with U251 CNS; 76% in the test with PC-3 prostate. Besides, the growth in the test on SK-MEL-5 melanoma was 80.6%; with UACC-62 melanoma, 79.2%; in the test with LOX IMVI melanoma, 105%; with SK-MEL-28 melanoma, 96.2%; in the test on SK-MEL-2 melanoma it was 86.1%; in the test on EKVX NSCLC, 78.4%. For the same compound, the growth was 92.4% in the test on SN12C renal; 76.7% in the test with UO-31 renal; 106% in the test on TK-10 renal; 101% in the test on ACHN renal; 92.4% in the test on CAKI-1 renal; 92.2% in the test on A498 renal. For the same compound, the growth in the test with CCRF-CEM leukemia was 75%; in the test with MOLT-4 leukemia it was 68.7%.
As to `CC(O)c1cccc(/C(N)=N/C(N)=N/c2nc3ccccc3s2)c1` (stereo not given), the growth in the test with HCT-15 colon is 56.7%; in the test on HT29 colon, 110%; in the test on SNB-75 CNS, 80%; in the test with SNB-19 CNS, 89.3%; in the test with U251 CNS, 74.2%; with PC-3 prostate, 64.9%. The growth was 83.4% with SK-MEL-5 melanoma; 87.8% with UACC-62 melanoma; 64.3% with LOX IMVI melanoma; 100% in the test on SK-MEL-28 melanoma; 107% with SK-MEL-2 melanoma; 91.9% with EKVX NSCLC. In addition, the growth in the test on SN12C renal was 86.9%; in the test on UO-31 renal, 89.2%; with TK-10 renal, 133%; with ACHN renal it was 86.6%; with CAKI-1 renal, 101%; with A498 renal, 90.7%. The growth in the test on CCRF-CEM leukemia was 84%; in the test on MOLT-4 leukemia it was 83.9%.
Consider `CCOC(=O)c1c(NC(=O)c2cccc(C(F)(F)F)c2)sc2c3c(ccc12)OCN(C)C3`, for which the growth is -70.9% (active) in the test with HCT-15 colon; -11.8% (active) in the test with HT29 colon; 83.6% in the test on SNB-75 CNS; 49.6% in the test with SNB-19 CNS; -79.4% (active) in the test on U251 CNS; -42.5% (active) in the test with PC-3 prostate. Also, the growth in the test on SK-MEL-5 melanoma was 68.6%; in the test on UACC-62 melanoma, 25.6%; with LOX IMVI melanoma, -94.7% (active); with SK-MEL-28 melanoma, 9.77% (active); in the test with SK-MEL-2 melanoma, 98.8%; with EKVX NSCLC, 36.9%. For the same compound, the growth was -66.2% (active) in the test on SN12C renal; 31.8% with UO-31 renal; 126% in the test on TK-10 renal; -91.9% (active) with ACHN renal; 44.8% with CAKI-1 renal; 84.3% in the test with A498 renal. For the same compound, the growth was -39.5% (active) with CCRF-CEM leukemia and -48.5% (active) with MOLT-4 leukemia.
Turning to `Cc1[nH]c(C(=O)Nc2ccccc2OCc2cccc(C(=O)NC3CCNC3)c2)c(Cl)c1Cl` (stereo not given), the growth with HCT-15 colon was 35.2%; in the test with HT29 colon it was -47.7% (active); in the test on SNB-75 CNS, 73.6%; in the test with SNB-19 CNS, 9.65% (active); in the test with U251 CNS, -56.2% (active); in the test on PC-3 prostate it was 59.1%. The growth is 97.6% in the test with SK-MEL-5 melanoma; 75% in the test with UACC-62 melanoma; -85.1% (active) with LOX IMVI melanoma; -44.4% (active) in the test on SK-MEL-28 melanoma; 101% with SK-MEL-2 melanoma; 79.6% in the test with EKVX NSCLC. Also, the growth with SN12C renal was -33.5% (active); with UO-31 renal, 84.9%; in the test with TK-10 renal it was 101%; in the test on ACHN renal it was 74.9%; with CAKI-1 renal, 27.5%; in the test with A498 renal, 79.7%. Also, the growth was 6.3% (active) in the test with CCRF-CEM leukemia and 1.73% (active) in the test with MOLT-4 leukemia.
In the case of `C#C[C@]1(O)CC[C@H]2[C@@H]3CC=C4c5sc(Nc6ccc(C)cn6)nc5CC[C@]4(C)[C@H]3CC[C@@]21C`, the growth is -45.6% (active) with HCT-15 colon; 1.03% (active) with HT29 colon; -12.2% (active) with SNB-75 CNS; -21.2% (active) in the test on SNB-19 CNS; -1.79% (active) with U251 CNS; -27.3% (active) in the test with PC-3 prostate. Moreover, the growth was -93.1% (active) in the test with SK-MEL-5 melanoma; -24.8% (active) in the test on UACC-62 melanoma; -61.7% (active) in the test on LOX IMVI melanoma; -72.4% (active) in the test on SK-MEL-28 melanoma; -25.1% (active) with SK-MEL-2 melanoma; -21.7% (active) in the test with EKVX NSCLC. In addition, the growth is 45.9% with SN12C renal; -63.7% (active) in the test with UO-31 renal; 18.6% in the test on TK-10 renal; 17.4% in the test on ACHN renal; -74.1% (active) in the test with CAKI-1 renal; -26.5% (active) in the test on A498 renal. For the same compound, the growth was 10.6% in the test with CCRF-CEM leukemia and -42.3% (active) with MOLT-4 leukemia.
